# Assays:
# Assay in all cases: PBM binding z-score (relative to random genomic background probes); higher = stronger binding; sequences stand for … in GC…GCGATTGACAGCGTAGAATGAAGG
# [1] = tested on: PPARg:RXRa DBDmut IVT, anti-RXR (DBD mutation: RXRa K156A/R161A, NR concentration 270 nM, RXRa partner concentration 90 nM)
# Outline: (§1)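 Custom Agilent 4×180K protein-binding microarrays carried double-stranded probes. Their 34-nt variable regions held direct-repeat seeds, single-nucleotide variants, half-site ablations and random human genomic background sequences. Arrays were incubated 1 h with ligand-free nuclear receptor dimers in PBS pH 7.4, 2% milk, 0.02% Triton X-100, 1 mM DTT, 0.2 mg/mL BSA and 0.4 mg/ml salmon testes DNA. Antibodies against each partner (one per run) detected binding, and scanned fluorescence was regression-normalized. Binding z-scores use random background probes as reference.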
# [2] = tested on: PPARg:RXRa IVT, anti-PPARg (NR concentration 270 nM, RXRa partner concentration 90 nM)
# Outline: as §1
# [3] = tested on: PPARg DBDmut:RXRa IVT, anti-PPARg (DBD mutation: PPARg1 K132A/R137A, NR concentration 270 nM, RXRa partner concentration 90 nM)
# Outline: as §1
# [4] = tested on: PPARg DBDmut IVT, anti-PPARg (DBD mutation: PPARg1 K132A/R137A, NR concentration 270 nM)
# Outline: as §1
# [5] = tested on: PPARg homodimer (NR concentration 180 nM)
# Outline: as §1
# [6] = tested on: PXR:RXRa (NR concentration 270 nM, RXRa partner concentration 90 nM)
# Outline: as §1
# [7] = tested on: PXR homodimer (NR concentration 270 nM)
# Outline: as §1
# [8] = tested on: RARa:RXR (NR concentration 270 nM, RXRa partner concentration 90 nM)
# Outline: as §1
# [9] = tested on: RARa homodimer (NR concentration 270 nM)
# Outline: as §1
# [10] = tested on: RARb:RXRa (NR concentration 270 nM, RXRa partner concentration 90 nM)
# Outline: as §1
Sequence,PBM binding z-score [1],PBM binding z-score [2],PBM binding z-score [3],PBM binding z-score [4],PBM binding z-score [5],PBM binding z-score [6],PBM binding z-score [7],PBM binding z-score [8],PBM binding z-score [9],PBM binding z-score [10]
AGTCAAAGTTCACTTGGTAACGTAAGATTCAGCT,0.263,2.42,1.28,0.299,1.76,4.17,2.53,2.62,0.876,4.58
TCATATCGGTAAATGCTAGGTGAAAGTCCGATCT,1.8,1.17,0.763,0.728,0.249,0.387,-0.111,0.463,-0.336,0.381
TAGGCTAGGTCATTGGGCCAGTATAGTACGCATC,2.74,3.99,0.305,0.421,1.41,1.32,-0.0794,1.9,0.178,3.79
TCGAGTAGGTTAGGGGCATTCCGAATGGCGTCGA,2.28,1.28,-1.42,-0.881,0.639,0.385,-0.429,0.334,-0.756,1.06
GCTAGCAGGCCATTTGGCTCACTCAATGACGGGC,0.892,-0.288,-1.29,-1.19,-1.62,-1.01,-0.87,-0.778,-0.899,-0.0959
TCGAGTAGGTTAGGAGCATTCAGAATGGCGTCGA,1.4,0.397,-0.907,-1.2,-0.371,-0.392,-0.58,-0.181,-0.978,0.0424
TCTTGTAGATCAAAGGTTATGAAAGCCGAAGCCT,2.32,3.32,0.577,0.452,1.12,1.88,0.0149,3.07,-0.114,1.79
TAGCCTAGGTCAGATCGGGCCGGTATACGCTATA,0.592,1.34,-0.27,-0.214,0.114,0.345,-0.722,0.515,-0.746,2.98
TAGCCTAGGTAATTGGGCCAGTATAGTACGCATC,1.83,2.8,0.0704,-0.276,-0.531,-0.502,-0.469,-0.743,-0.501,-0.455
CCGATTGGGGCAAAGGTTACCATACTCAGTACGA,2.91,4.24,0.329,0.0522,1.15,2.32,-0.232,3.81,-0.223,2.31
TCTGCTAGGTCAGTTGGTCAGCGAACGAGCTGCC,2.76,3.21,-0.0304,0.518,0.0639,0.0473,-0.82,0.461,-1.14,3.55
TCATATAGGTAATACGGGTGAAAGTCGGCATCTA,3.97,3.5,0.9,0.874,0.552,0.662,0.363,1.01,1.49,0.495
TAGCCTAGGTCATTGAGCCAGTATAGTACGCATC,1.41,2.41,0.454,0.0795,0.0834,1.53,-0.111,2.18,-0.419,3.6
TATACAGGGTCAAAGGCCAGAGTCCGAATGTCGA,2.36,4.8,1.49,0.522,2.08,4.27,0.713,5.31,0.835,4.31
CCAGACAGGTTAAAGGTAACTCAGTCTGGTACGC,0.728,1.86,-0.35,-0.757,1.24,2.15,-0.196,3.52,0.287,1.69
GCGACTGGGGCATCAGGAGGTTACCATAACTTAA,3.82,3.59,-0.435,-0.747,0.816,0.63,-0.0464,1.16,-0.466,1.21
TTACCAAGGAGAAAGGTCGTTGATGCACGCCTTG,0.0947,0.908,0.246,0.131,0.653,1.82,-0.00641,2.12,-0.114,1.5
TAGCCTAGGTCAGATCGAGCCAGTATACGCTATA,0.497,1.39,-0.253,-0.42,-0.43,0.136,-0.429,0.664,-0.528,2.81
TCATATTGGTAAATGCTAGGTGAAAGTCCGATCT,2.35,0.751,1.11,1.6,1.32,0.588,0.616,0.882,1.3,0.404
TTACCAAGGTGAAAGGTCGATGATGCACGCCTTG,2.4,4.78,0.899,1.64,2.36,3.08,-0.143,4.99,0.188,2.98
AGTCAAAGTTCAGAACGAGGTAACGTAAAGCACG,0.0651,2.1,0.709,0.236,1.58,3.14,1.5,2.94,0.271,4.01
CCAGACAGGAGAAAGGTAACTCAGTCTGGTACGC,0.0518,-0.161,-0.761,-0.621,0.229,-0.00799,0.153,0.168,0.262,0.234
AATGCAGGGTCATCGTAGGCCAGAGTACGCACAG,2.83,4.24,1.78,1.66,2.03,4.81,0.279,4.75,0.252,4.37
TCTGCTAGGTCAACGATGCTCAGCTAATCTGCTA,4,3.88,0.146,-0.121,-0.00894,0.886,-1.03,1.69,-0.557,3.82
ATCTCTAGATAACAAGTTCAGTGAAAGAGAGGAC,-0.504,0.236,0.623,0.272,0.186,1.26,1.72,0.0962,0.589,1

Sequence,PBM binding z-score [1],PBM binding z-score [2],PBM binding z-score [3],PBM binding z-score [4],PBM binding z-score [5],PBM binding z-score [6],PBM binding z-score [7],PBM binding z-score [8],PBM binding z-score [9],PBM binding z-score [10]
ATCTCTAGGTAACCAAGTTCATTGAATGCCGAAC,3.59,3.08,1.78,1.57,1.37,3.97,7.05,1.72,1.19,1.75
ATATGTACGTTAGCTGGGGTCATTCAGACTAGGC,0.759,1.55,1.41,1.62,2.55,5.7,3.18,5.82,1.41,2.57
TCGAGTCGGTTACCAATGGGGCATTCAGCTTTCT,0.844,-0.0532,-0.399,-0.375,-0.537,-0.204,-0.793,-0.238,-0.811,0.0866
TCTATTAGTTGAAGGGCAGCCGACGAGTCCGTTT,2.37,0.427,0.454,1.07,0.963,0.654,0.958,0.447,0.781,1.37
CGTCCAAGGTCAAAGGAGGTCAGTGAAGACAGAT,3.19,4.71,0.585,-0.349,3.39,6.84,3.62,5.79,0.875,5.6
TCTCGGAGGAGACGAAAGGTCAGAGCTCGACATC,0.912,1.49,-0.00299,-0.844,3.1,3.44,-0.0245,4.57,1.35,3.44
TCTAGCAGGCCAGAGGATCACTCAAGAGGTACGG,0.493,-0.268,-0.802,-1.11,-1.15,-0.557,-0.932,-0.354,-1.38,-0.18
AGAATGAGGTTACCAAAGATCAGGGATACGCTTG,3.77,3.44,1.54,0.614,0.494,1.38,-0.284,2.04,0.01,1.98
CCAGACAGGTGAAAGGTGACTCAGTCTGGTACGC,2.4,3.47,0.243,-0.992,1.3,1.85,0.0178,2.91,0.796,1.96
TCTTGTAGATCAACAGGAGGTTGAGAAAGATCGA,1.36,0.267,0.852,-0.116,-0.716,0.0835,-0.557,0.0993,-0.378,-0.147
ATATGTAGGTTAGCTGGGGTAATTCAGACTAGGC,6.75,6.17,1.99,1.76,0.916,1.12,0.0639,1.44,0.818,1.02
TCTAATAGTTGATTAGGGCAACCGAAACAGCGGA,1.74,1.56,0.711,0.3,0.347,0.323,-0.117,0.766,-0.402,0.915
CCTACTGGGCCATTCAGAGGTCATTCATCATATG,4.22,4.45,-0.0468,0.03,2.18,4.81,2.5,4.07,0.581,2.9
TCATATAGGTAAATGCTAGGTGAAAGGCCGATCT,3.92,2.61,1.09,0.912,1.13,0.776,0.428,1.1,1.3,0.655
GCTCGGAGCACAAGGTCAGAGCTTTGTCCGTAGA,0.516,0.181,-1.55,-1.25,0.0109,1.7,-0.525,1.75,-1.06,2.63
AGTCAAAGCTCATCTAGGTAACGTAAGATATGCT,0.59,1.71,0.357,0.493,-0.497,-0.42,-0.351,-0.0294,-0.0154,-0.0836
TCATATAGATAAATGCTAGGTGAAAGTCCGATCT,2.73,0.677,0.125,0.81,0.438,0.417,0.256,0.494,1.19,0.184
ATCTCCAGGTAAAAGTTCAGTGAATCCCGAGGAT,0.0885,2.31,1.68,1.01,1.84,2.4,1.88,2.14,1.07,2.6
CGAACTAGGTCAAGGACAGTGCATCTCCGCACGC,8.15,8.09,1.65,0.963,1.3,2.24,0.348,1.94,-0.145,3.97
ATGGAAAGGTCGAGGTGAGTATAGAGAAAGGGAA,0.536,2.48,1.74,0.527,1.67,2.55,1.05,3.1,1.32,4.07
TAGCCTAGGTCAATGGGCCAGTATAGTACGCATC,1.98,3.19,-0.338,-0.429,0.9,0.686,-0.285,1.56,0.0956,3.67
CTACCAAGGTGAACAAGGCCGTTGATTACTATTC,2.3,2.16,0.257,-0.28,0.346,0.327,0.451,0.868,-0.304,1.59
CGTCCAAGGTCATAGCAGGTCAGTGAAGACAGAT,3.54,4.67,0.604,1.12,3.76,6.05,2.47,5.07,1.79,5.09
AGACCGAGGGCAATGAGTTGATAGCACGGGTGGC,0.184,0.251,-0.826,-1.67,-1.05,1.23,5.21,-0.109,-0.589,1.79
